# Data as given in article PMC7862700, “An all-to-all approach to the identification of sequence-specific readers for epigenetic DNA modifications on cytosine”.
# Tests used:
# Assay in all cases: DAPPL (digital affinity profiling via proximity ligation, sequencing); 10 mM Tris-HCl pH 7.5, 50 mM NaCl, 1 mM DTT, 4% glycerol, room temperature, 30 min; GST-TFs on glutathione beads, 16-mer random dsDNA library, 0.1% formaldehyde crosslink after washing; high values mean tight binding
# Details in all cases: protein: recombinant; tags: N-terminal GST; dsDNA, one strand shown
# ELK1 = biological target: T1, ELK1 (Homo sapiens, UniProt P19419 1-428)
# T1 sequence: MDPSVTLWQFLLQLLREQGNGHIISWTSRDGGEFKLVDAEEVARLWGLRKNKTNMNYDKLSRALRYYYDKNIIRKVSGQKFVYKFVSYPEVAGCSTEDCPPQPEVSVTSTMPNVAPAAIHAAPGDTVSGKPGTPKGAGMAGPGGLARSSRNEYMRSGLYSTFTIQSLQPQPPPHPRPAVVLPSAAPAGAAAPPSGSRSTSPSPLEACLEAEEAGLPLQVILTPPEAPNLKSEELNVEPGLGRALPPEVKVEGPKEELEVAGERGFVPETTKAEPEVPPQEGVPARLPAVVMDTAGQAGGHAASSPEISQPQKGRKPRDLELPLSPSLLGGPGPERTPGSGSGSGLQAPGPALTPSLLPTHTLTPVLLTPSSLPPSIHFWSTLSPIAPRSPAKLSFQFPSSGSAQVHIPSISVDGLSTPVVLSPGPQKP
# Procedure, shortened: (§1)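 Sequencing on an Illumina NextSeq500 followed washing, crosslinking with 0.1% formaldehyde, proximity ligation (BsaI/T4 ligase, 1 h, 37 °C) and PCR amplification of pools that had been incubated for 30 min at room temperature with 200 nmole of a random double-stranded 16-mer DNA library in Tris/NaCl/DTT/glycerol buffer. Each pool held DNA-barcoded human transcription factors, expressed in yeast as GST fusions and captured on glutathione beads, plus a tag-only sample. Binding signal is a hexamer's read frequency for a factor divided by its frequency in the tag-only sample.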
# ERG = biological target: T2, ERG (Homo sapiens, UniProt P11308 1-479)
# T2 sequence: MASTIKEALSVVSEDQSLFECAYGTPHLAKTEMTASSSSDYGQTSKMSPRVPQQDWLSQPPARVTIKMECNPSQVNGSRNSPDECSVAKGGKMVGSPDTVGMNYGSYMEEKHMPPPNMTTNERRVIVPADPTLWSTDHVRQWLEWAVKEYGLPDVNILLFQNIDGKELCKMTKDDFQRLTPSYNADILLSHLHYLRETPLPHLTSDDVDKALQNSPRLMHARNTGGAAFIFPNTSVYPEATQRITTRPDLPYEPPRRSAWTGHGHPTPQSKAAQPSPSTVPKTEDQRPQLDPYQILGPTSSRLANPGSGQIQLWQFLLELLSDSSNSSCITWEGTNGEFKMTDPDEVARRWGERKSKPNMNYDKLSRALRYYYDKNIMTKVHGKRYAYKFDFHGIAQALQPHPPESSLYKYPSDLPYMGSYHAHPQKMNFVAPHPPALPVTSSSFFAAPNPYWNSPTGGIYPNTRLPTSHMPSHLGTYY
# Procedure, shortened: as §1
# ELF1 = ELF1 (Homo sapiens, UniProt P32519 1-619)
# Procedure, shortened: as §1
# EHF = biological target: T3, EHF (Homo sapiens, UniProt Q9NZC4 1-300)
# T3 sequence: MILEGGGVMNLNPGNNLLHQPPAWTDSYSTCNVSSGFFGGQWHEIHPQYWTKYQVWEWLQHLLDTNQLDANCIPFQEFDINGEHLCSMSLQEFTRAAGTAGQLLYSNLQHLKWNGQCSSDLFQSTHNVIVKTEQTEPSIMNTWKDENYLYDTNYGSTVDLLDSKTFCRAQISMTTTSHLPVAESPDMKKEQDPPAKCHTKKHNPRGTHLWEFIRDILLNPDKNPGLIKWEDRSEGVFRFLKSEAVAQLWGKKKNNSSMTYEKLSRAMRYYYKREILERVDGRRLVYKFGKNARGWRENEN
# Procedure, shortened: as §1
# SPIB = SPIB (Homo sapiens, UniProt Q01892 1-262)
# Procedure, shortened: as §1
# FEV = biological target: T4, FEV (Homo sapiens, UniProt Q99581 1-238)
# T4 sequence: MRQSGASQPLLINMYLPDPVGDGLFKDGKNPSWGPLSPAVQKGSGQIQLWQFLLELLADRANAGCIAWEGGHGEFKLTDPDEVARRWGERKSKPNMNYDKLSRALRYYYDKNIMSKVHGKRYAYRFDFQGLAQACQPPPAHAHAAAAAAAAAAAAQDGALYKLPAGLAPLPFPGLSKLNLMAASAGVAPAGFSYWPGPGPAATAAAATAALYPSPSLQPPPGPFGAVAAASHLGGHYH
# Procedure, shortened: as §1
# ETV5 = ETV5 (Homo sapiens, UniProt P41161 1-510)
# Procedure, shortened: as §1
# ELF4 = ELF4 (Homo sapiens, UniProt Q99607 1-663)
# Procedure, shortened: as §1
# ELK4 = biological target: T5, ELK4 (Homo sapiens, UniProt P28324-2 1-405)
# T5 sequence: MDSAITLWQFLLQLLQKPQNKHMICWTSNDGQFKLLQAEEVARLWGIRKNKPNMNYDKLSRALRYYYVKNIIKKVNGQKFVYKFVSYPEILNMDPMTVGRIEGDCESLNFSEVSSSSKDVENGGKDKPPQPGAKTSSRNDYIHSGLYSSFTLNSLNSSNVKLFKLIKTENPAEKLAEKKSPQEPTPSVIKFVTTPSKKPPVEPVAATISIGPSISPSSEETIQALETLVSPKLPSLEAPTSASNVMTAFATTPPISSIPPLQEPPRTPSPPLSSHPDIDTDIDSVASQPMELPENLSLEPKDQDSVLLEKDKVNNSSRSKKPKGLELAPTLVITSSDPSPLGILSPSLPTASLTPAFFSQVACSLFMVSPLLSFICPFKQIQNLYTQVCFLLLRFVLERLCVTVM
# Procedure, shortened: as §1
# ETV2 = biological target: T6, ETV2 (Homo sapiens, UniProt O00321 1-342)
# T6 sequence: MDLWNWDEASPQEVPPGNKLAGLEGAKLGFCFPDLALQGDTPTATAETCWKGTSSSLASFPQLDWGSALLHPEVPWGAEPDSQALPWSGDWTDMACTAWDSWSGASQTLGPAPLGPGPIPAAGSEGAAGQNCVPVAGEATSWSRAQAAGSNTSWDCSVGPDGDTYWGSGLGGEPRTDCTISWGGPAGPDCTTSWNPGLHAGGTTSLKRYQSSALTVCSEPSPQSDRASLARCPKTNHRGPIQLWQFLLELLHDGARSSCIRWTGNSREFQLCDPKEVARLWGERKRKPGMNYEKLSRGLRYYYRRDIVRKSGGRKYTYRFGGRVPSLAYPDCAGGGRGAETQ
# Procedure, shortened: as §1
# ELF3 = biological target: T7, ELF3 (Homo sapiens, UniProt P78545 1-371)
# T7 sequence: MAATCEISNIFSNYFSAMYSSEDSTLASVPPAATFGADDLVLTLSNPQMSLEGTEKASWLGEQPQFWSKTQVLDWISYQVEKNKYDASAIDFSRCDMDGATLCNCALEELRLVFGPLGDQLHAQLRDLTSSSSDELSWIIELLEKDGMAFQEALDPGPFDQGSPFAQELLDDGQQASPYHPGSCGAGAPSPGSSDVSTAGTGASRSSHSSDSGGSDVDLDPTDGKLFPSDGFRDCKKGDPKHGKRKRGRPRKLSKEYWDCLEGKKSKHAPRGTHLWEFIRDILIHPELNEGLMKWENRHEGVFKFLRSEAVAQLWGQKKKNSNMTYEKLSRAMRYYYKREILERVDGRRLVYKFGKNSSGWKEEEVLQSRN
# Procedure, shortened: as §1
# ETV1 = ETV1 (Homo sapiens, UniProt P50549 1-477)
# Procedure, shortened: as §1
# ERF = biological target: T8, ERF (Homo sapiens, UniProt P50548 1-548)
# T8 sequence: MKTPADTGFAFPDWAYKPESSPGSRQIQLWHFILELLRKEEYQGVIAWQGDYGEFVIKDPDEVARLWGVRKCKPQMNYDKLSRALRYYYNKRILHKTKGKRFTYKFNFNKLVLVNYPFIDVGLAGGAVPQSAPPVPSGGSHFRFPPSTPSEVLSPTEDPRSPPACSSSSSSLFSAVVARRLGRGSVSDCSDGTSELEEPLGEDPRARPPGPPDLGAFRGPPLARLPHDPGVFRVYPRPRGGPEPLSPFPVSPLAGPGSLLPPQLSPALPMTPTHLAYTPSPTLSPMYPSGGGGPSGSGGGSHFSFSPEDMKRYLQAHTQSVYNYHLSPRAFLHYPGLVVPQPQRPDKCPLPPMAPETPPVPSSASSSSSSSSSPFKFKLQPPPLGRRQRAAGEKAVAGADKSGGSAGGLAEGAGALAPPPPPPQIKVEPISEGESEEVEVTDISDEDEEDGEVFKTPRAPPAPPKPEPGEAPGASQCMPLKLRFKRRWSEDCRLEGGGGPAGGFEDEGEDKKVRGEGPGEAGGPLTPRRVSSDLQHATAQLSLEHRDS
# Procedure, shortened: as §1
# ETV3L = biological target: T9, ETV3L (Homo sapiens, UniProt Q6ZN32 1-361)
# T9 sequence: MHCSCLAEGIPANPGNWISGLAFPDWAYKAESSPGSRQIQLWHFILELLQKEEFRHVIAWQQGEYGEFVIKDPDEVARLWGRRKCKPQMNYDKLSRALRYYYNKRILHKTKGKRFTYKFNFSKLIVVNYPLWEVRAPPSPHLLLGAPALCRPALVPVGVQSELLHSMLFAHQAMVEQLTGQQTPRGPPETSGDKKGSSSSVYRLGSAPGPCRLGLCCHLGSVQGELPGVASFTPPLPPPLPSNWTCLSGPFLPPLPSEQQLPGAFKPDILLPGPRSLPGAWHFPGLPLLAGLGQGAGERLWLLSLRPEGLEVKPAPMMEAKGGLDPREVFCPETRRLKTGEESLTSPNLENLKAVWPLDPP
# Procedure, shortened: as §1
# ETS2 = biological target: T10, ETS2 (Homo sapiens, UniProt P15036 1-469)
# T10 sequence: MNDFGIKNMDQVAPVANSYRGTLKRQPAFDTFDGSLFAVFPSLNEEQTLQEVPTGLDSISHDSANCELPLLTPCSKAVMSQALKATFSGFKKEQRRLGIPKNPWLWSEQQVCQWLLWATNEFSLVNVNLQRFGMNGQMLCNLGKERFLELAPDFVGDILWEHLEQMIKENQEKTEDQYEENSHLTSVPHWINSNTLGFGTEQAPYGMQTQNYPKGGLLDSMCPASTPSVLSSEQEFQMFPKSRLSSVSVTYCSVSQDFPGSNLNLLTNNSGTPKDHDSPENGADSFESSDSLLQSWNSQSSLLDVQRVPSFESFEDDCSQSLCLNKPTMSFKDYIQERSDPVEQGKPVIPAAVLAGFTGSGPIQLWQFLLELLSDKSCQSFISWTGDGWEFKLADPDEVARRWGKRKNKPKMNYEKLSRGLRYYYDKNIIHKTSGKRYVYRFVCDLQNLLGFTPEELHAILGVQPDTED
# Procedure, shortened: as §1
# SPDEF = biological target: T11, SPDEF (Homo sapiens, UniProt O95238 1-335)
# T11 sequence: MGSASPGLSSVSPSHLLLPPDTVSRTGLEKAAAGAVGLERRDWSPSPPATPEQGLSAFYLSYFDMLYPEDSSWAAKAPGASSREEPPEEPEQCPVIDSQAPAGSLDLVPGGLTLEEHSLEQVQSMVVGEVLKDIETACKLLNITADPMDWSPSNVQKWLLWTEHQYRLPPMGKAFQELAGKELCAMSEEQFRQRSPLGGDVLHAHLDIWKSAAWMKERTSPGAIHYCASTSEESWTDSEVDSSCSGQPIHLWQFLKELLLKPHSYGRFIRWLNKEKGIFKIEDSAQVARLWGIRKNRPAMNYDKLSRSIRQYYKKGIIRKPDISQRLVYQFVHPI
# Procedure, shortened: as §1
# ETV7 = biological target: T12, ETV7 (Homo sapiens, UniProt Q9Y603 1-341)
# T12 sequence: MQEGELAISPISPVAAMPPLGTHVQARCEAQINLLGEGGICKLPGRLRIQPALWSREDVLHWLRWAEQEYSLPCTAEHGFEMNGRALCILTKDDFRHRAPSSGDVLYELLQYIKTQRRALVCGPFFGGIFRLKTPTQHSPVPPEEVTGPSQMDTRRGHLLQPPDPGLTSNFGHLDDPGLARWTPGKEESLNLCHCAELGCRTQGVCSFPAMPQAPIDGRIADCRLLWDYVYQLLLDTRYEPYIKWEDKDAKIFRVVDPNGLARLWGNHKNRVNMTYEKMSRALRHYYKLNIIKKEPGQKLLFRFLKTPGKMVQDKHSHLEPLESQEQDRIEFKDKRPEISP
# Procedure, shortened: as §1
# ETV3 = biological target: T13, ETV3 (Homo sapiens, UniProt P41162-2 1-143)
# T13 sequence: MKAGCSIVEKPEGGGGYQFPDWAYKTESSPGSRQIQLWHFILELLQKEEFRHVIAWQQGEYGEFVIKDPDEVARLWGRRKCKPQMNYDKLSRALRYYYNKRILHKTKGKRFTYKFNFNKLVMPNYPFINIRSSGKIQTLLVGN
# Procedure, shortened: as §1
# ETV6 = ETV6 (Homo sapiens, UniProt P41212 1-452)
# Procedure, shortened: as §1
# Sequence of ETV6 (P41212 whole entry): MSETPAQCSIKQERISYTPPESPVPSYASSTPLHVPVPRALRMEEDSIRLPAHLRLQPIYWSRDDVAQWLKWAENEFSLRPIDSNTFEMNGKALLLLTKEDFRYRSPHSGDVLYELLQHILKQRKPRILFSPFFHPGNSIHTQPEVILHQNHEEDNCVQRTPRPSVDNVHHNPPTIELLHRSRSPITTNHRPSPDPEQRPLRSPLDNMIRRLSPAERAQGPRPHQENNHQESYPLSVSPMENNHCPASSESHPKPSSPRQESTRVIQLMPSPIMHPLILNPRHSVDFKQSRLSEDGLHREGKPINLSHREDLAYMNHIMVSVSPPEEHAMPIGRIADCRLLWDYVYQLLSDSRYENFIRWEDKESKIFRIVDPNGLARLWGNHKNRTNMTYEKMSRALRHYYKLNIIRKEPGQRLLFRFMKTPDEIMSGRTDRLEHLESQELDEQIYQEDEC
# Sequence of SPIB (Q01892 whole entry): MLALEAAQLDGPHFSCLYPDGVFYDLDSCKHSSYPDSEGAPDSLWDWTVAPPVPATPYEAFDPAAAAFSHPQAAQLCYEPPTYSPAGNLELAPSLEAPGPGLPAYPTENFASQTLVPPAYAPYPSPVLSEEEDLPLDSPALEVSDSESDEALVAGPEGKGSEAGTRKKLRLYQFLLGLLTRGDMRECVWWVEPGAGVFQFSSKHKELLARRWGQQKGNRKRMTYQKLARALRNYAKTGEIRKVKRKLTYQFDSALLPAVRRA
# Sequence of ELF4 (Q99607 whole entry): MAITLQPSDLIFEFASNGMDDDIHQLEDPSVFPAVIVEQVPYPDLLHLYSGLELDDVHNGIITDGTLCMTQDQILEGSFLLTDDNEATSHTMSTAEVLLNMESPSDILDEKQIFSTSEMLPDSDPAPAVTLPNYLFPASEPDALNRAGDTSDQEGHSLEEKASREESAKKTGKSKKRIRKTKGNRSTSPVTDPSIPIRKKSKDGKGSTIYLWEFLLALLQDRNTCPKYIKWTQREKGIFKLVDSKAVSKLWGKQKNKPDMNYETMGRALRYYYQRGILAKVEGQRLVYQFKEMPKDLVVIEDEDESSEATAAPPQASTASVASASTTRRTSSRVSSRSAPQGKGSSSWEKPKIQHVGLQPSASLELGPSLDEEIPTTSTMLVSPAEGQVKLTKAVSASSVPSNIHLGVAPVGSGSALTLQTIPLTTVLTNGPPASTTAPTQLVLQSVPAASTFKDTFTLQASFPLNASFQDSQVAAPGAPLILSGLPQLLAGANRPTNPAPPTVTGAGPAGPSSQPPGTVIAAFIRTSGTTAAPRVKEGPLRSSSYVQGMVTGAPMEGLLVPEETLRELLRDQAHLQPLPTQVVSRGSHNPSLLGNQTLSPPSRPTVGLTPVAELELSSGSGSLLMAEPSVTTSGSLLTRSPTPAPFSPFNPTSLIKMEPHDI
# Sequence of ETV1 (P50549 whole entry): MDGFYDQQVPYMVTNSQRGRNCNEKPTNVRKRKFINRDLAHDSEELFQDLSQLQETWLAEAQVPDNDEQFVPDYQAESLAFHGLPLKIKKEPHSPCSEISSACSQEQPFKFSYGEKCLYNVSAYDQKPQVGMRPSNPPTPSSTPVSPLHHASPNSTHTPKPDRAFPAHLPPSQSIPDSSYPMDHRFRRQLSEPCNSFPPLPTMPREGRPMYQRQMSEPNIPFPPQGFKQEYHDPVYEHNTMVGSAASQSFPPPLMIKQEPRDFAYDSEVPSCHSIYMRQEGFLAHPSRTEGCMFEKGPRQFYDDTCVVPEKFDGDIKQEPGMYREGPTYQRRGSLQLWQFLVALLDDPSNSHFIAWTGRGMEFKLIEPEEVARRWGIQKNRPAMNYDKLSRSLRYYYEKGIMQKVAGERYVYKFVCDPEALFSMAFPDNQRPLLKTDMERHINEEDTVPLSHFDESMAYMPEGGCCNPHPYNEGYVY
# Sequence of ETV5 (P41161 whole entry): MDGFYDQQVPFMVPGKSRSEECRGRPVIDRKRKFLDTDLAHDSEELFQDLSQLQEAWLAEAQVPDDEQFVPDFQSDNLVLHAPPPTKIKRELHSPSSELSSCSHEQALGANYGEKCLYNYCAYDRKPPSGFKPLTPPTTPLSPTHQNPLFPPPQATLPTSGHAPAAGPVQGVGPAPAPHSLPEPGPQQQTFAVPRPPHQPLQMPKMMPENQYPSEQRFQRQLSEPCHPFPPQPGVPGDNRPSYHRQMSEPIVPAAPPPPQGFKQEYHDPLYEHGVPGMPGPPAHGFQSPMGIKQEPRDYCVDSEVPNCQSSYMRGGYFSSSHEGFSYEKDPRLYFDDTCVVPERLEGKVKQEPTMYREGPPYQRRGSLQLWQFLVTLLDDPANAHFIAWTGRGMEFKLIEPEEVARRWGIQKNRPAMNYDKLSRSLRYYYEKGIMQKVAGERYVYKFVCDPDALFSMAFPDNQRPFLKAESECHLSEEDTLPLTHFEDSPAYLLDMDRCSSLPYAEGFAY
# Sequence of ELF1 (P32519 whole entry): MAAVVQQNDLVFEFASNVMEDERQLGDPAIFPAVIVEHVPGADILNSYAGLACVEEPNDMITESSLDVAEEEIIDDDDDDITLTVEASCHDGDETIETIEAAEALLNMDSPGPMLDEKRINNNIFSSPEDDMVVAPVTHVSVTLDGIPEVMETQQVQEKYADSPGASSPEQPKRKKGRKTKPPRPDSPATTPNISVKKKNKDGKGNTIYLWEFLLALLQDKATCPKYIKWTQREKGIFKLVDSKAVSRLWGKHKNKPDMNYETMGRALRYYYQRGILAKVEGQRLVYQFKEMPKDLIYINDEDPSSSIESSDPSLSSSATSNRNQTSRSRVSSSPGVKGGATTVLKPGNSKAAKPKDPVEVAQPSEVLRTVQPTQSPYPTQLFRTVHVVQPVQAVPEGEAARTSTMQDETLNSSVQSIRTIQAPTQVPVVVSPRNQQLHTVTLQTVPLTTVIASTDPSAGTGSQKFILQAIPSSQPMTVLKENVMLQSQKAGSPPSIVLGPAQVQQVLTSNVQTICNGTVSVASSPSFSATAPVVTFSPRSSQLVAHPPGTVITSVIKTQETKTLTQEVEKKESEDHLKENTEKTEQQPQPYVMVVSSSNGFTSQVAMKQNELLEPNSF
sequence,measurement,setting,value
CCCCTA,binding signal,ELK1,"1.07 fold enrichment (6-mer frequency, TF over GST control)"
same,binding signal,ERG,"1.05 fold enrichment (6-mer frequency, TF over GST control)"
same,binding signal,ELF1,"1.18 fold enrichment (6-mer frequency, TF over GST control)"
same,binding signal,EHF,"1.17 fold enrichment (6-mer frequency, TF over GST control)"
same,binding signal,SPIB,"1.08 fold enrichment (6-mer frequency, TF over GST control)"
same,binding signal,FEV,"1.13 fold enrichment (6-mer frequency, TF over GST control)"
same,binding signal,ETV5,"1.07 fold enrichment (6-mer frequency, TF over GST control)"
same,binding signal,ELF4,"1.2 fold enrichment (6-mer frequency, TF over GST control)"
same,binding signal,ELK4,"1.3 fold enrichment (6-mer frequency, TF over GST control)"
same,binding signal,ETV2,"1.06 fold enrichment (6-mer frequency, TF over GST control)"
same,binding signal,ELF3,"1.3 fold enrichment (6-mer frequency, TF over GST control)"
same,binding signal,ETV1,"1.07 fold enrichment (6-mer frequency, TF over GST control)"
same,binding signal,ERF,"1.04 fold enrichment (6-mer frequency, TF over GST control)"
same,binding signal,ETV3L,"1.13 fold enrichment (6-mer frequency, TF over GST control)"
same,binding signal,ETS2,"1.05 fold enrichment (6-mer frequency, TF over GST control)"
same,binding signal,SPDEF,"1.07 fold enrichment (6-mer frequency, TF over GST control)"
same,binding signal,ETV7,"1.06 fold enrichment (6-mer frequency, TF over GST control)"
same,binding signal,ETV3,"1.06 fold enrichment (6-mer frequency, TF over GST control)"
same,binding signal,ETV6,"1.22 fold enrichment (6-mer frequency, TF over GST control)"
